ELG1 DNA repair – qHTS screen for small molecules that inhibit ELG1-dependent DNA repair in human embryonic kidney (HEK293T) cells expressing luciferase-tagged ELG1; HEK293T ELG1-luciferase reporter, luminescence, 16 h; DNA damage induced by 5-fluorouridine; Potency, µM (series often up to 46.1 µM), without a hit: top-dose activity change, negative = inhibition, actives largely listed as inhibitors; 330,000 tested, 2.3% active; AID 504467, 2011; also: potency is read from the fitted curve at half-maximal effect; nearly all actives have a fitted effect of over 55% in size
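5-Fluorouridine DNA damage + compound/DMSO, 2,000 cells/well, 16 h, 37 °C/5% CO2. ONE-Glo, 30 min RT, luminescence. Readout = decrease in reporter signal.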
TDP1 inh – qHTS Assay for Inhibitors of Tyrosyl-DNA Phosphodiesterase (TDP1) | AID 485290, 2010 | 350,000 tested, 0.28% active | Tyrosyl-DNA phosphodiesterase 1 (Homo sapiens), Q9NUW8 | recombinant TDP1, AlphaScreen DNA substrate cleavage | Potency, µM (highest dose often 130 µM), without a hit: at the top dose activity change, negative = inhibition, actives largely listed as inhibitors; also: potency is read from the fitted curve at half-maximal effect; nearly all actives have a fitted effect of over 40% in size
Target sequence (Q9NUW8 whole entry, looked up): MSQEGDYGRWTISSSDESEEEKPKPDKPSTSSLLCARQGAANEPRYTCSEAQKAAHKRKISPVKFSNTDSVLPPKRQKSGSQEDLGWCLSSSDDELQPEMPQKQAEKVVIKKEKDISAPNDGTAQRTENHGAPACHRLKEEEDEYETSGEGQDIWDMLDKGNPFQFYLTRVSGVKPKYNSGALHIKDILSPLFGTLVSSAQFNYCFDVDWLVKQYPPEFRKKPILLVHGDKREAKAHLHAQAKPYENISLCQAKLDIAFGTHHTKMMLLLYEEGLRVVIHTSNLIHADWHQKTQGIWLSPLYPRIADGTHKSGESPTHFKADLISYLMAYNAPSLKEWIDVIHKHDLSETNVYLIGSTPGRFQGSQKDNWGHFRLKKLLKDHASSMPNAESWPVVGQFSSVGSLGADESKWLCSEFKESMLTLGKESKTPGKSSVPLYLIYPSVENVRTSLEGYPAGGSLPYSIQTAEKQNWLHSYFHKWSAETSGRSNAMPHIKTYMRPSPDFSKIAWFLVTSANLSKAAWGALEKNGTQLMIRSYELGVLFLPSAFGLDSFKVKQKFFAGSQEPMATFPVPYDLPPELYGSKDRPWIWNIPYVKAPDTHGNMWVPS
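Recombinant human Tdp1 (E. coli-expressed, 1 nM final) preincubated with compounds 15 min at room temperature, then 5'-biotin/3'-phosphotyrosine-FITC DNA substrate (15 nM final) added for 5 min. AlphaScreen beads (10 ug/ml final) added 10 min; cleavage lowers signal.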
Giardia kill – Small Molecules that selectively kill Giardia lamblia: qHTS; activity change, % at 7.66 µM, hits read low; 340,000 tested, 0.15% active; Giardia lamblia trophozoite viability; in the data active = activity change below about -80%; inconclusive = between about -30% and that limit;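 also: parasites exposed to compound for two days anaerobically before the ATP read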
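Luminescence from cellular ATP indicates surviving trophozoites (100 cells/well) following 48 hrs anaerobic compound treatment at 37 deg C; signal develops 15-30 min at room temperature.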
DT40 TDP1 CPT – qHTS for Inhibitors of human tyrosyl-DNA phosphodiesterase 1 (TDP1): qHTS in cells in presence of CPT; chicken DT40 Tdp1-/-;hTDP1 cells + 20 nM CPT, ATP luminescence, 48 h; Potency, µM (highest dose often 46.2 µM), without a hit: at the highest dose activity change, negative = growth inhibition, hits mostly inhibitors; 420,000 tested, 12% active; AID 686979, 2013; also: potency is read from the fitted curve at half-maximal effect; nearly all actives have a fitted effect of over 55% in size
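Chicken DT40 Tdp1-/- cells stably complemented with human TDP1 were seeded at 400 cells/well in medium containing 20 nM camptothecin, exposed to pin-transferred compounds, and grown at 37 °C for at least 48 hr. Viability was read as ATP luminescence.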
IL1B secr inh – qHTS for Inhibitors of Inflammasome Signaling: IL-1-beta AlphaLISA Primary Screen; AID 743279, 2014; activity change, % at 57.5 µM; 360,000 tested, 4.7% active; THP-1 LPS/ATP IL-1B secretion, AlphaLISA, 16 h; active compounds read low; in the data active = activity change below about -50%; inconclusive = mostly about -30% to -49%
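Secreted IL-1B measured by AlphaLISA bead assay after 16 h compound exposure of THP-1 cells; compounds (final up to 57.5 uM) added 1 h before LPS (250 ng/mL) and ATP (1.25 mM) stimulation; lower signal means less secretion.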
DT40 TDP1 no CPT – qHTS for Inhibitors of human tyrosyl-DNA phosphodiesterase 1 (TDP1): qHTS in cells in absence of CPT | DT40 Tdp1-/- hTDP1 cells, no CPT, ATP luminescence, 48 h | 420,000 tested, 15% active | Potency, µM (top dose mostly 46.2 µM), inactives show top-dose activity change, negative = growth inhibition, hits mostly inhibitors; also: potency is read from the fitted curve at half-maximal effect; nearly all actives have a fitted effect of over 55% in size
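Growth of hTDP1-complemented DT40 Tdp1-knockout cells is measured by ATP luminescence after at least 48 hr compound exposure at 37 °C, with DMSO substituting for the 20 nM CPT used in the parallel screen.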
* marks the source's active call; other numbers are inactive results; ? = inconclusive; . = not tested or not shown; [ ] = remark or other dose. An excerpt weighted towards active compounds, which were near 19% of everything screened. Unless noted, calls follow the shape of the dose curve; as a rule, active = well fitted curve in the direction sought with a large enough effect; inconclusive = small, poorly fitted or top-dose-only effect, or another doubt; inactive = no such curve, though single readings can be large; an effect the other way counts as inactive or inconclusive. % is scaled to controls: 0 for no effect and ±100 for the full control effect.

SMILES	ELG1 DNA repair	TDP1 inh	Giardia kill	DT40 TDP1 CPT	IL1B secr inh	DT40 TDP1 no CPT
CC(C)(C)C1CCc2onc(C(=O)Nc3sc4c(c3C(N)=O)CCCC4)c2C1 (centres undefined)	.	-5%	.	19%	.	-27%
O=C(NN=C(Cc1ccccc1)Cc1ccccc1)c1ccccc1O	?	3%	13	?	13	?
Cc1occc1C(=O)n1nnc2ccccc21	.	1%	12	?	-9	21µM*
CC(=O)c1ccc(NC(=O)Cn2c3ncccc3c(=O)n2-c2ccc(C)cc2)cc1	.	3%	.	16µM*	.	16µM*
Cc1cc(N2CCCCC2)n2ncc(-c3ccccc3)c2n1	?	.	-16	?	15	29µM*
COc1ccc(-c2csc3nc(C)nc(N4CCCCC4)c23)cc1OC	?	2%	1	?	-11	15µM*
Cc1cc(Nc2ccccc2F)n2nc(-c3ccccc3)nc2n1	.	5%	.	?	.	?
CCCN(CCC)c1cc(Cl)nc(N)n1	-14%	8%	-8	0%	17	-15%
CC(Oc1ccc(F)cc1)C(=O)Nc1nc(-c2ccc(F)cc2)ns1 (centres undefined)	.	5%	.	?	.	13µM*
Cc1ccc(-c2cc(-c3ccccc3[N+](=O)[O-])[nH]n2)c(O)c1	?	10%	-6	?	30	?
COc1ccc(OC)c(NC(=O)c2oc3c(c2C)C(O)CC(C)(C)C3)c1 (centres undefined)	-9%	9%	22	15µM*	-4	?
Cc1nc(C)c(-c2ccc(SCC(=O)Nc3ccc(C)c(F)c3)nn2)s1	.	2%	.	-22%	.	-28%
CCCCCCn1c(=O)n2n(c1=O)C[C@]1(OC(=O)NCc3ccco3)CN(S(=O)(=O)c3ccc(C)cc3)C[C@]1(O)C2	.	.	.	?	-1	26µM*
CCN(CC)c1ccc(-c2nc(-c3ccncc3)no2)cc1[N+](=O)[O-]	.	0%	.	13µM*	.	15µM*
CCN(CC)C(=O)Cn1cc(SCC(=O)NC)c2ccccc21	6%	4%	-4	5%	-5	1%
CCN(C(=S)Nc1ccc(C(C)=O)cc1)C1CCCCC1	-5%	-1%	11	-1%	-13	-16%
CCOC(=O)c1cnc2c(ccc3ccccc32)c1NCCN(C)C	-3%	.	?	?	-58*	?
CC1=C(C)CS(=O)N(S(=O)(=O)c2ccccc2)C1 (centres undefined)	?	-4%	4	23µM*	-50*	10µM*
Cc1ccc(C(=O)c2cn(Cc3cccc(F)c3)c3nc(C)ccc3c2=O)cc1	.	4%	.	?	.	21µM*
CCOC(=O)c1ccc(NCc2cccnc2)cc1	?	.	-21	-13%	-6	-24%
CC(C)CCNC(=O)COc1ccc2c(c1)C(=O)CC(C)(C)O2	?	4%	-1	-25%	17	?
O=C(Nc1ccncc1)c1ccc(Cl)c(S(=O)(=O)N2CCc3ccccc32)c1	?	-4%	-20	9.2µM*	?	7.3µM*
Cc1cccc(NC(=O)CN(CC2CCCO2)C(=O)c2cc3ccccc3o2)c1C (centres undefined)	-1%	0%	10	?	-10	?
O=C(Cn1cnc2c(NCc3ccccc3)ncnc21)NCCCN1CCCC1=O	7%	0%[56.1 µM]	7	-1%	12	-12%
Cc1ccc(-c2nn(C(C)(C)C)c3ncnc(NS(=O)(=O)c4ccc([N+](=O)[O-])cc4)c23)cc1	?	8%	-5	21µM*	0	18µM*
SMILES	ELG1 DNA repair	TDP1 inh	Giardia kill	DT40 TDP1 CPT	IL1B secr inh	DT40 TDP1 no CPT
O=C(Nc1cccc(C(=O)N2CCCCC2)c1)c1nsc2ccccc12	.	8%	.	?	.	?
CCOC(=O)C1(Cc2ccccc2)CCN(Cc2csc(C(C)=O)c2)CC1	3%	.	11	-24%	-61*	?
COc1ccc(CNc2ncc(-c3ccc(F)cc3)n2C)cc1OC	-15%	.	-28	?	-12	23µM*
COC(=O)CNC(=O)C12CC3CC(C1)CC(c1ccc(C)cc1)(C3)C2	-3%	-4%	-24	-4%	14	5%
Cc1cc(C)cc(N(CC(=O)Nc2cccc(C)n2)S(=O)(=O)c2c(C)noc2C)c1	-15%	-3%	10	21µM*	-28	13µM*
Cc1ccccc1OCC(=O)Nc1ccc2nc(SCC(=O)N3CCCC3)sc2c1	.	2%	.	16µM*	.	15µM*
Cc1ccnc(N2CCCC(C(=O)Nc3cccc(C)c3C)C2)n1 (centres undefined)	7%	.	10	-4%	2	-22%
CCOc1ccc(NC(=O)CCc2nnc3n(C)c(=O)c4sccc4n23)cc1	.	-1%	.	-5%	.	-14%
C=CCNc1ncnc2c1ncn2[C@H]1CN(Cc2cccs2)C[C@@H](CO)O1	.	.	.	?	?	-11%
O=C(CSc1nc2c([nH]c3ccccc32)c(=O)n1-c1ccc(Cl)cc1)N1CCCCCC1	.	5%	.	?	.	21µM*
COc1cc(-c2ccc(Cl)cn2)cc2c1OCCN(C(=O)c1ccccc1-n1cccn1)C2	.	.	.	0%	.	?
ClCCN1C2=NCCCN2c2ccccc21	3%	5%	-2	-4%	0	-19%
O=C(Nc1ccc(CN2CCCCC2)cc1)c1cccc(Br)c1	?	0%	-13	?	-55*	?
COc1ccc(NC(=O)CSc2nnc3scc(-c4ccc(Cl)cc4)n23)cc1	.	.	.	-20%	.	-29%
Cc1cc(C)nc(NC(N)=NCCc2ccccc2)n1	.	.	4	2.6µM*	-95*	2.9µM*
O=[N+]([O-])c1ccc(COc2ccc(-c3[nH]ncc3-c3ccc(Cl)cc3)c(O)c2)cc1	?	6%	15	?	-92*	23µM*
COc1ccc(S(=O)(=O)Cc2ccc(C(=O)NCc3ccc(C)cc3)o2)cc1	?	4%	-14	-13%	-17	23µM*
